# Assay results: PubChem BioAssay AID1326 (NMMLSC, 2008)
# Screen size: about 190,000 compounds; about 130 (0.068%) were called active. No stated cut-off is given here; in the data, active means inhibition above about 40%; inactive means the rest. Many of the other results were omitted from the sample, so actives are more common in it than they were.
# Biological target: ATP-dependent translocase ABCB1 (Homo sapiens) (UniProt P08183)
# Test: blockers of ABCB1-mediated dye efflux – cell-based, multiplex, flow cytometry, ABCG2 counter-screen, primary screen (AID 1326);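 further: 0% = vehicle and 100% = reference inhibitor; higher value means more JC-1 retained so stronger ABCB1 efflux block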
# Settings: CCRF-Adr cells, JC-1 efflux, at 6.6 µM, active compounds read high
# ATP-dependent translocase ABCB1 (Homo sapiens), sequence (P08183 whole entry, looked up): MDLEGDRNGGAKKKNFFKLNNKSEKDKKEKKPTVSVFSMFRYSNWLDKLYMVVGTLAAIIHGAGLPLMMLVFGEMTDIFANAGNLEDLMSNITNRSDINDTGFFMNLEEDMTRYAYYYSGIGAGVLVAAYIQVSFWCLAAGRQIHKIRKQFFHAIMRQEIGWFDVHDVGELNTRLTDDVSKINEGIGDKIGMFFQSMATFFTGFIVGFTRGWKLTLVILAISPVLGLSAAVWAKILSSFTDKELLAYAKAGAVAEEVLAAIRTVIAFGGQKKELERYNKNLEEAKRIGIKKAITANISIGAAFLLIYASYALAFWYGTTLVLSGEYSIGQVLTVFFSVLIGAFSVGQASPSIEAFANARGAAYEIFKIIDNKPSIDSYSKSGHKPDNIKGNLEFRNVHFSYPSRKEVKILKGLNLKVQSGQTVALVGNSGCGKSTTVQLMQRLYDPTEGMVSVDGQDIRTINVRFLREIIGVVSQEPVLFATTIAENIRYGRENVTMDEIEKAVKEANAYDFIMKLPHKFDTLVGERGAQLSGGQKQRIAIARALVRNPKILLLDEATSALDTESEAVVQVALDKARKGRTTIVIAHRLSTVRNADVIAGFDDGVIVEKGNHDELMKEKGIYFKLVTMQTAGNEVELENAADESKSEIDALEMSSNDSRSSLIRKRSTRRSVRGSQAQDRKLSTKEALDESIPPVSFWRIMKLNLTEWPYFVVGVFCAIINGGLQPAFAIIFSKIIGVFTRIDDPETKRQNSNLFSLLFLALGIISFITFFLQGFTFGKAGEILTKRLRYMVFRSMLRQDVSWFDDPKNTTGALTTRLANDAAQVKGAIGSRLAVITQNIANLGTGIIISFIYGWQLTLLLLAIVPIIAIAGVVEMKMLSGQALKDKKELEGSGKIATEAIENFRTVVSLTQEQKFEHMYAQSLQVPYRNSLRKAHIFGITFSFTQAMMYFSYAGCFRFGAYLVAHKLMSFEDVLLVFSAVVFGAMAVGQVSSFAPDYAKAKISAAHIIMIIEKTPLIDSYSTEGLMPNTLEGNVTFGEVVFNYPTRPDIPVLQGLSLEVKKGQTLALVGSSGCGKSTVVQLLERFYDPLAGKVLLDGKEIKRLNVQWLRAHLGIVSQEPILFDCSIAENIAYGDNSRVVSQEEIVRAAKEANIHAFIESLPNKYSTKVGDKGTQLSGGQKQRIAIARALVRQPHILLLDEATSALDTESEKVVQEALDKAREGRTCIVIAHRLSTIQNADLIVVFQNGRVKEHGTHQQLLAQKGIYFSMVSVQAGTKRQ
row,SMILES,inhibition
1,CC(CNC(=O)c1ccc(N)cc1)NC(=O)c1ccc(N)cc1 (stereo not given),-0.82% (inactive)
2,O=C(CN1CCCCCC1)NCCN1C(=O)S/C(=C\c2ccccc2Cl)C1=O,0.67% (inactive)
3,Cc1ccc(C(NC(=O)N2CCCC2)C(Cl)(Cl)Cl)cc1F (stereo not given),0.9% (inactive)
4,CCn1c(-c2cccnc2Cl)nc2cc(C)c(C)cc21,0.26% (inactive)
5,Cc1nnc(SCCCCSc2nnc(C)c(=O)[nH]2)[nH]c1=O,1.4% (inactive)
6,Cc1cc(C)cc(NC(=O)N2CCCCCCC2)c1,2.76% (inactive)
7,CCC(=O)/C=C1\Sc2ccccc2N1CC,0.19% (inactive)
8,CCC(C)(C)NC(=O)CN(C(=O)C(=O)Nc1ccc2c(c1)OCCO2)C(C)(C)CC,2.48% (inactive)
9,COc1ccc(CN2CCNC(=O)C2CC(=O)N(C)Cc2ccccn2)cc1OC (stereo not given),0.3% (inactive)
10,O=C(N/N=C/c1ccc([N+](=O)[O-])o1)c1cccc(S(=O)(=O)N2CCOCC2)c1,1.78% (inactive)
11,COc1ccc(NS(=O)(=O)c2cc(NC(=O)C3CCCCC3)ccc2N2CCOCC2)cc1,0.89% (inactive)
12,Cc1nn(CCOc2ccc(Br)cc2)c(C)c1[N+](=O)[O-],1.06% (inactive)
13,CCC(=O)c1ccc(N2CCN(C(=O)c3cc([N+](=O)[O-])ccc3F)CC2)c(F)c1,2.09% (inactive)
14,COCC(C)NCc1cc(Br)ccc1OC (stereo not given),0.42% (inactive)
15,C=CCn1c(SCCOc2ccc(OC)cc2)nnc1C(NC(=O)c1ccc(OC)cc1)C(C)C (stereo not given),48.2% (active)
16,CC(=O)Cc1nsc(NC(=O)c2ccc(Cl)cc2Cl)n1,-0.31% (inactive)
17,Cc1ccccc1CSc1nnc(-c2ccccc2)c(=O)[nH]1,0.19% (inactive)
18,CC(C)/C=N/NC(=O)c1cc(Br)ccc1O,0.05% (inactive)
19,Cc1cccc2cc(CN(Cc3ccc4c(c3)OCO4)Cc3nnnn3C3CCCC3)c(=O)[nH]c12,7.85% (inactive)
20,CCC(CC)c1nnc(NC(=O)/C=C/c2ccco2)s1,0.26% (inactive)
21,CC(C)CN1CCNC(=O)C1CC(=O)N(C)CC1CCOCC1 (stereo not given),0.15% (inactive)
22,Cc1ccc(SCCC(=O)OCC(=O)Nc2ncc(Cl)cc2Cl)cc1,0.04% (inactive)

row,SMILES,inhibition
1,CN(CC(=O)Nc1ccccc1F)CC(=O)Nc1ccccc1Br,-0.22% (inactive)
2,Cc1cccc2cc(CN(Cc3cccs3)C(c3nnnn3C3CCCC3)C(C)C)c(=O)[nH]c12 (stereo not given),61.7% (active)
3,COc1cc2[nH]c(=S)n(Cc3ccc(F)cc3)c(=O)c2cc1OC,0.4% (inactive)
4,C=CCc1cccc2cc(C(=O)NC3CCCC3)c(=O)oc12,1.75% (inactive)
5,Cc1ccc(C)c(-n2nnnc2SCC(=O)c2c(N)n(C)c(=O)n(C)c2=O)c1,-0.82% (inactive)
6,O=C(c1ccc(N2CCOCC2)c([N+](=O)[O-])c1)N1CCN(S(=O)(=O)c2cccs2)CC1,0.44% (inactive)
7,C=CCn1c(SCc2ccc(Cl)c(Cl)c2)nnc1C(CO)NC(=O)c1ccc(OC)cc1 (stereo not given),1.4% (inactive)
8,Cc1ccc(-n2c(SCC(=O)Nc3ncc(Cl)cc3Cl)nc3ccccc32)cc1,56.9% (active)
9,CCC(c1nnnn1C1CCCC1)N(Cc1cccs1)Cc1cc2cccc(C)c2[nH]c1=O (stereo not given),6.67% (inactive)
10,Nc1ccc(Cl)c(S(=O)(=O)Nc2ccccc2Cl)c1,0.19% (inactive)
11,NS(=O)(=O)c1cccc(NC(=O)CSc2nc3ccccc3n2-c2ccccc2)c1,-1.23% (inactive)
12,CSc1ccccc1NC(=O)Cc1ccc(Br)cc1,1.94% (inactive)
13,COc1ccc(C2=NN(C(=O)CCC(=O)O)C(c3cccs3)C2)cc1OC (stereo not given),0.01% (inactive)
14,COc1ccc(C(=O)Nc2ccc(N3CCC(C)CC3)cc2)cc1Br,1.32% (inactive)
15,C/C(=N\NC(=O)C(N)=O)c1ccc2c(c1)OCCO2,1.58% (inactive)
16,CC(=O)Nc1ccccc1OC(C)C(=O)N1CCC(C)CC1 (stereo not given),0.05% (inactive)
17,Cc1cc(C)cc(NC(=O)COC(=O)c2cc(C)oc2C)c1,1.39% (inactive)
18,O=C(O)CC(SCC(=O)Nc1ccc(Br)cc1)C(=O)O (stereo not given),-0.05% (inactive)
19,COc1cccc(C(O)Cc2nc3ccccc3n2C)c1OC (stereo not given),-0.47% (inactive)
20,COc1ccc(S(=O)(=O)N(C)CC(=O)N2CCCC2)cc1Cl,1.26% (inactive)
21,Cc1ccccc1C1=NC(C(F)(F)F)(C(F)(F)F)c2c(n(-c3ccc(F)cc3)c(=O)[nH]c2=O)N1,0% (inactive)
22,CCOC(=O)C1(C)NC(c2ccco2)C2C(=O)N(c3ccccc3)C(=O)C21 (stereo not given),0.47% (inactive)

row,SMILES,inhibition
1,O=C(CN(C(=O)c1csnn1)c1cccc(F)c1)NCc1ccc(F)cc1,1.22% (inactive)
2,CN(C)c1ccc(/C=N/NC(=O)C(O)c2ccc(Br)cc2)cc1 (stereo not given),0.7% (inactive)
3,Cc1cc(C)cc(C(=O)NC(=S)Nc2ccc3[nH]c(=O)[nH]c3c2)c1,-0.17% (inactive)
4,COc1ccc(-c2[nH]ncc2CN(Cc2nccn2C)C(C)C)cc1F,2.14% (inactive)
5,Cc1ccc(Nc2c(F)c(F)c(F)c(F)c2C(=O)O)c(C)c1,-0.24% (inactive)
6,OC1CSc2nc3ccccc3n2C1 (stereo not given),-0.99% (inactive)
7,CC1CN(CCCOc2ccccc2-c2ccccc2)CC(C)O1 (stereo not given),3.45% (inactive)
8,CCCCN1C(=S)NC[C@@H]1C(C)CC (stereo not given in full),0.02% (inactive)
9,O=C(CCS(=O)(=O)Cc1ccccc1)Nc1ccc2c(c1)OCCO2,0.73% (inactive)
10,O=C(NCCc1ccccc1)C1CCC(Cn2c(=O)c3ccccc3n(Cc3cccnc3)c2=O)CC1 (stereo not given),4.02% (inactive)
11,COC(=O)c1ccc(COC(=O)c2cnccn2)cc1,0.17% (inactive)
12,CCOC(=O)C1=C(C)NC(=S)NC1c1cccs1 (stereo not given),-0.3% (inactive)
13,CCCN1CNC(=S)N(CCc2ccccc2)C1,0.53% (inactive)
14,COc1cc2[nH]c(=O)n(Cc3ccc(C(=O)NC4CCN(Cc5ccccc5)CC4)cc3)c(=O)c2cc1OC,0% (inactive)
15,c1ccc2c(c1)OCCOCCOCCO2,0.51% (inactive)
16,COC(=O)c1ccc(CSc2nncn2N)cc1,-0.7% (inactive)
17,NC(=O)COC(=O)c1sc2cc(F)ccc2c1Cl,-0.04% (inactive)
18,CC/C(=N\NC(=O)c1ccccc1Cl)c1ccc(Br)s1,1.38% (inactive)
19,Nc1nc(SCC(=O)NN(c2ccccc2)c2ccccc2)n[nH]1,0.84% (inactive)
20,CC1CCCN(CC(O)COc2ccc3c(c2)OCO3)C1 (stereo not given),0.12% (inactive)
21,COc1cc(C(=O)NCc2nnc(SCC(=O)Nc3nc4ccc(C)cc4s3)o2)cc(OC)c1OC,-2.31% (inactive)
22,CS(=O)(=O)c1ccc2nc(NC(=O)c3ccc(Cl)nc3)sc2c1,0.4% (inactive)

row,SMILES,inhibition
1,O=C(Cc1c[nH]c2ccccc12)N/N=C/c1cccc(F)c1,-0.1% (inactive)
2,Cc1nc(CN2CCN(C(=O)CCc3nnc(Cc4c[nH]c5ccccc45)o3)CC2)cs1,-1.57% (inactive)
3,Cc1ccccc1NC(=O)c1nn(-c2ccc(F)c(F)c2)ccc1=O,0.58% (inactive)
4,N#Cc1c(NC(=O)c2ccc(N3CCOCC3)c([N+](=O)[O-])c2)sc2c1CCCC2,0.71% (inactive)
5,CN1CCN(C(c2cc3cc4c(cc3[nH]c2=O)OCCO4)c2nnnn2C2CCCC2)CC1 (stereo not given),0.88% (inactive)
6,CN(C)CCOc1ccc(Cl)cc1C(C)(C)C,0.53% (inactive)
7,COCCCNC(NC(=O)c1ccc(OC)cc1)C(Cl)(Cl)Cl (stereo not given),0.77% (inactive)
8,CCC1CCCCN1S(=O)(=O)Cc1ccccc1Cl (stereo not given),2.08% (inactive)
9,COC(=O)c1ccc(C(NC(=O)OCc2ccccc2)/C(C)=C/[C@@H](C)C(=O)NCc2ccc(OC)c(OC)c2)cc1 (stereo not given in full),9.15% (inactive)
10,O=C(Oc1c(-c2ccco2)oc2ccccc2c1=O)c1cccnc1,1.71% (inactive)
11,Cc1ccccc1OCC(O)CN1CCN(c2ccccn2)CC1 (stereo not given),2.19% (inactive)
12,Cc1nc(S(=O)(=O)c2ccc(Br)cc2)nc2c1CCC2,0.58% (inactive)
13,Cc1cc(/C=C2/SC(=O)N(CC(=O)N3CCCC3)C2=O)ccc1N1CCOCC1,1.48% (inactive)
14,Cc1c(CCO)sc[n+]1CC(=O)OC12CC3CC(CC(C3)C1)C2,0.29% (inactive)
15,N#Cc1cnn2cc(CCN3CCOCC3)c(-c3ccc(F)cc3)nc12,1.26% (inactive)
16,O=S(=O)(c1ccc(-c2ccccc2)cc1)N1CCCC1,1.29% (inactive)
17,CN(C)c1nc(N)nc(Cn2nnc(-c3ccc(C(F)(F)F)cc3)n2)n1,-0.39% (inactive)
18,O=C(C1CCCO1)N1CCN(C(=S)NC2CC2)CC1 (stereo not given),0.55% (inactive)
19,CCCc1cc(=O)[nH]c(SCc2cc(=O)oc3c(C)c(C)ccc23)n1,-1.22% (inactive)
20,Nc1nc(CC(=O)CSc2ccc(Cl)cc2)nc(Nc2ccc(F)cc2)n1,0.01% (inactive)
21,COc1ccccc1N1CCN(/N=C\C(Br)=C\c2ccccc2)CC1,0.81% (inactive)
22,COC(=O)c1cc(NC(=O)CN2CCN(C(C)=O)CC2)cc(C(=O)OC)c1,1.14% (inactive)

row,SMILES,inhibition
1,Cc1ccc(OCC(O)CN2CCN(CC(O)COc3ccc(C)cc3Cl)CC2)c(Cl)c1 (stereo not given),77.3% (active)
2,COc1cc(CNC2CCCC2)c(Br)cc1OCc1ccccc1,0.98% (inactive)
3,CSc1ncccc1C(=O)N1CCCC(CCC(=O)NCc2ccccc2F)C1 (stereo not given),-0.56% (inactive)
4,N#Cc1c(NC(=O)C2CCCO2)sc2c1CCCCC2 (stereo not given),1.4% (inactive)
5,CCCn1nc(NS(=O)(=O)c2ccccc2)c2cc3cc(C)ccc3nc21,0.68% (inactive)
6,COC(=O)c1c(C(=O)OC)c(-c2cccc(C)c2)n2c1CS(=O)C2 (stereo not given),0.19% (inactive)
7,C/C(=N/OC(=O)c1cccc(C(F)(F)F)c1)c1cnccn1,-0.43% (inactive)
8,C=C(C)c1cccc(C(C)(C)NC(=O)NCCN(CC)CC)c1,0.61% (inactive)
9,Cc1cccc(C)c1OCC(O)CN1CCCCC1 (stereo not given),0.13% (inactive)
10,O=C(C1CC1)N1N=C2CCCCC2C1(O)C(F)(F)F (stereo not given),0.21% (inactive)
11,COC(=O)C(C(=O)Nc1cccc(Cl)c1C)C1CCCC1 (stereo not given),-0.03% (inactive)
12,CC(=O)c1ccc(NC(=O)CSC(=S)N2CCCC2)cc1,0.83% (inactive)
13,CC1=C(C)CC(C(=O)NC(C)CCc2ccccc2)C(C(=O)O)C1 (stereo not given),0.3% (inactive)
14,CCc1nnc(NC(=O)CSc2nnnn2-c2cccc(C(C)=O)c2)s1,0.21% (inactive)
15,COc1ccc(CCNC(=O)CSc2nc3[nH]ncc3c(=O)n2-c2cccc(C(F)(F)F)c2)cc1OC,0.5% (inactive)
16,CN(CCOc1ccccc1)Cc1nc2cc(Cl)ccc2c(=O)[nH]1,0.26% (inactive)
17,Cc1ccccc1-c1n[nH]c(=S)n1C,-0.08% (inactive)
18,COc1ccccc1NC(=O)c1cc(Cl)nnc1Cl,1.04% (inactive)
19,Cc1ccc(CNC(=O)CCNS(=O)(=O)c2ccc(Br)s2)cc1,-0.56% (inactive)
20,COc1ccc(Cn2c(=O)cc(C)[nH]c2=S)cc1,1.2% (inactive)
21,NS(=O)(=O)c1ccc(NC(=O)/C=C/c2ccccc2Cl)cc1,0.51% (inactive)
22,COc1cccc(NC(=S)NC(=O)c2c(Cl)c(C)nn2C)c1,-0.45% (inactive)
